The whole screen tested about 2,100 compounds, of which about 650 (31%) were called active. About 16% were inconclusive and are not listed. Calls come from the whole dose curve; as a rule, active = well fitted inhibition curve with a large enough effect; inconclusive = small, poorly fitted or top-dose-only effect; inactive = flat fitted curve, though single readings scatter. The list shows a part of the results. Where a call stands in place of a potency, no number is given.
assay: qHTS for inhibitors of Vif-A3G interactions: Cherry picks; settings: HeLa A3G-eYFP + Vif (tagged APOBEC3G with the HIV-1 protein that degrades it), 24 h; Potency: eYFP fluorescence increase; series mostly up to 36.9 µM; note: nearly all actives have a fitted effect of over 80% in size
In short: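 HeLa cells stably expressing A3G-eYFP and Vif, cultured overnight then exposed to compounds at several concentrations for 24 hours at 37 C, 5% CO2; cellular yellow fluorescence (488 nm ex, 500-530 nm em) imaged on Acumen, MG132 positive control.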
Potency is the fitted concentration of half-maximal effect.

| SMILES | Potency |
| --- | --- |
| CN(C)c1ccc(/C=C2\C(=N)N3N=C(CC(=O)N4CCCCC4)SC3=NC2=O)cc1 | 18.4 µM (active) |
| Cc1cc(N2CCCC2)ccc1/C=C1/C(=O)N(C)C(=S)N1C | 18.4 µM (active) |
| O=C(Nc1ccccc1OC(=O)c1ccccc1)c1ccccc1 | inactive |
| O=C1CN(C(=O)c2cc(Br)c(Br)s2)c2ccccc2N1 | inactive |
| N#CC1=C(N)Oc2cc(N)ccc2C1c1ccccc1F (stereo not drawn) | inactive |
| COc1ccc(/C=C2\C(=O)NC(=S)N2C(=O)c2ccc(F)cc2)cc1 | 8.2 µM (active) |
| N#C/C(=C/c1ccc(N2CCCCCC2)o1)c1ccc(Cl)cc1 | 0.651 µM (active) |
| CN(C)C=Nc1c(Br)cc(Br)c2nonc12 | 9.2 µM (active) |
| COc1cc(/C=C(/C(=O)c2cccs2)c2nc3ccccc3[nH]2)ccc1O | inactive |
| CCOc1ccc(Br)cc1C1C(C(=O)OC)=C(N)Oc2cc(N(C)C)ccc21 (stereo not drawn) | inactive |
| Cn1c(=O)c2c(nc(NC3CCCC3)n2C)n(C)c1=O | inactive |
| O=C(Nc1nnc(-c2ccc3c(c2)CCCC3)o1)c1c(F)cccc1F | inactive |
| COc1ccc(NC(=O)C2(C)Cc3c(-c4cccc(NC(C)=O)c4)ccnc3O2)cn1 (stereo not drawn) | inactive |
| COc1cc2cc(-c3ccc(OC)c(OC)c3C)nc(N)c2cc1OC | inactive |
| C[C@H](O)[C@@H]1CN2CCc3c([nH]c4ccccc34)[C@@H]2C[C@@H]1N(C)C(=O)c1ccco1 | inactive |
| N#C/C(=C\c1cccc(O)c1)c1nc2ccccc2o1 | 3.14 µM (active) |
| Cc1ccc(N2C(=O)[C@@H]3[C@H](C2=O)[C@H]2C=C(C(=O)c4ccccc4)C=CN2[C@@H]3C(=O)c2ccc(Cl)cc2)cc1 | inactive |
| CCNC(=S)N/N=C(\C)c1ccc(N2CCOCC2)cc1 | inactive |
| CSc1nc(N)c(C#N)c(-c2ccccc2Cl)c1C#N | inactive |
| Cc1ccc(C(=O)NC2c3ccccc3-c3ccccc32)cc1 | inactive |
| O=C1S/C(=C/c2ccc(N3CCOCC3)o2)C(=O)N1Cc1ccc(F)cc1 | 2.8 µM (active) |

| SMILES | Potency |
| --- | --- |
| COc1ccc(NC(=O)/C(C#N)=C\C=C\c2ccco2)cc1 | inactive |
| COc1ccc(NC(=O)C2(C)Cc3c(-c4cccc(NC(C)=O)c4)ccnc3O2)cc1 (stereo not drawn) | inactive |
| COc1cc(C2C(C#N)=C(N)Oc3cc(O)ccc32)cc(OC)c1OC (stereo not drawn) | inactive |
| O=C(NC1CCCC(C(F)(F)F)C1)c1ccc([N+](=O)[O-])o1 (stereo not drawn) | inactive |
| Cc1cc(C)nc(Nc2nc(C(N)Cc3ccccc3)cs2)n1 (stereo not drawn) | inactive |
| Cc1ccc2c(Cl)c(C)c(N3CCCC3)nc2n1 | inactive |
| COc1ccc(NC(=O)C2Cc3c(-c4ccc(NC(C)=O)cc4)ccnc3O2)cn1 (stereo not drawn) | inactive |
| COc1cc(C=C2C(=O)c3ccccc3C2=O)cc(OC)c1OC | inactive |
| Cc1c(Cl)cccc1-c1ccc(/C=C(\C#N)c2nc3ccccc3[nH]2)o1 | 16.4 µM (active) |
| COc1ccc(S(=O)(=O)N2CCCOC2CNC(=O)C(=O)NCCc2ccco2)cc1C (stereo not drawn) | inactive |
| Cc1cccc(/C=C/C(=O)c2ccc([N+](=O)[O-])o2)c1 | inactive |
| Cc1[nH]c2ccccc2c1/C=C/c1ccc2ccccc2n1 | 18.4 µM (active) |
| CCCn1nc(C(=O)N2CC(=O)Nc3ccccc32)c2ccccc2c1=O | inactive |
| CCOC(=O)c1ccc(NC(=O)CSc2nc(-c3ccc(F)cc3)cc(C(F)(F)F)c2C#N)cc1 | 20.6 µM (active) |
| COc1ccc(C(=O)NC2CCCc3ccccc32)cc1[N+](=O)[O-] (stereo not drawn) | inactive |
| COc1cc(Nc2nc3ccccc3n3nnnc23)cc(OC)c1OC | 20.6 µM (active) |
| COc1ccc(C(=O)c2cc([N+](=O)[O-])ccc2N2CCCC2)cc1 | inactive |
| CCN(CC)c1ccc(NC(=O)c2ccc(=O)[nH]c2)cc1S(=O)(=O)Nc1ccc(OC)cc1 | inactive |
| COc1ccc(OC)c(S(=O)(=O)N/N=C\c2cn(CC(N)=O)c3ccccc23)c1 | inactive |
| CN(C)c1ccc(/C=C/c2ccnc3c(Cl)ccc(Cl)c23)cc1 | 9.2 µM (active) |
| O=C(NCCc1ccccc1Cl)c1ccc(Cn2c(=O)c3cccn3c3cccnc32)cc1 | 18.4 µM (active) |

| SMILES | Potency |
| --- | --- |
| CCN1/C(=C/C=C2/SC(=Nc3cccc4ncccc34)N(C)C2=O)Sc2ccccc21 | 16.4 µM (active) |
| CCN(CC)c1nc2cc(OC)ccc2cc1C#N | inactive |
| CC(=O)Nc1cccc(-c2ccnc3c2CC(C(=O)NCc2ccco2)O3)c1 (stereo not drawn) | inactive |
| O=C(CCCCn1c(=O)c2ccccc2n(Cc2ccc(F)cc2)c1=O)NCc1ccco1 | inactive |
| CCOc1ccc(C(=O)Nc2cc(-c3nc4ccccc4[nH]3)ccc2Cl)cc1[N+](=O)[O-] | inactive |
| Cc1nnc(N2C(=O)c3cccc4c([N+](=O)[O-])ccc(c34)C2=O)s1 | 18.4 µM (active) |
| CC(=O)Nc1ccc(S(=O)(=O)N2c3ccccc3C(C)=CC2(C)C)cc1 | inactive |
| COc1ccc2c(c1)c1nc3ccccc3nc1n2CC(=O)OC(C)C | 3.66 µM (active) |
| CN(C)CCCN(C(=O)/C=C/c1cccs1)c1nc2ccc(F)cc2s1 | inactive |
| Cc1ccc(-c2cn3nc(-c4ccccc4)c(-c4ccccc4)nc3n2)cc1 | 20.6 µM (active) |
| CN(C)C(=O)c1cccc(-c2cnc3c(NC=O)cc(-c4ccccc4F)cn23)c1 | inactive |
| O=[N+]([O-])c1ccc(C2=NN(c3ccccc3)C(c3ccco3)C2)cc1 (stereo not drawn) | 1.25 µM (active) |
| Cc1cc(C)c(S(=O)(=O)N2CCCCC2CCNC(=O)C(=O)NCc2ccco2)c(C)c1 (stereo not drawn) | inactive |
| CN1/C(=C/C=C(C#N)C#N)C(C)(C)c2ccccc21 | 18.4 µM (active) |
| O=C(/C(=C/c1ccc(Cl)cc1)c1nc2ccccc2[nH]1)c1cccs1 | inactive |
| Oc1sc(C=Nc2ccccc2)c2ccccc12 | 16.4 µM (active) |
| CCC(=O)OCc1cnc(C)c2oc(=O)c(C(=O)Nc3ccccc3C(F)(F)F)cc12 | inactive |
| CCCC(=O)Nc1nc2ccc(NC(=O)c3ccccc3F)cc2s1 | inactive |
| CC(=O)N/N=C/c1cc(C(C)C)cc(/C=N/NC(C)=O)c1O | 23.1 µM (active) |
| O=C(c1cc(-c2ccncc2)nc2ccccc12)N1CCN(c2ccccn2)CC1 | inactive |
| N#C/C(=C\c1ccc(Cl)cc1)c1nc2ncccc2[nH]1 | inactive |

From PubChem BioAssay AID651812 (National Center for Advancing Translational Sciences (NCATS), 2012)
